PubChem BioAssay (NCATS)
Records with an inconclusive call do not appear. The source made the active and inactive calls. The call rests on the fitted dose curve; in most records, active means well fitted inhibition curve with a large enough effect; inconclusive means small, poorly fitted or top-dose-only effect; inactive means flat fitted curve, though single readings scatter.

Tests used:
Assay in all cases: qHTS profiling for inhibitors of Plasmodium falciparum proliferation (AID 504749); further: nearly all actives have a fitted effect of over 60% in size
Conditions in all cases: P. falciparum in erythrocytes, SYBR Green DNA, 72 h; series mostly up to 12.8 µM
[1] = test system: CP252
Outline: (§1)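 Infected RBCs, 0.3% parasitemia/2.5% Hct final; cpd 72 h, 37 C, 5% CO2; lysis buffer with saponin/triton/SYBR Green I, o/n RT dark; FI 485/535; norm. to artemisinin (0.29 uM) and DMSO.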

[2] = test system: CP256
Outline: as §1

[3] = test system: CP260
Outline: as §1

[4] = test system: CP262
Outline: as §1

[5] = test system: CP265
Outline: as §1

[6] = test system: CP266
Outline: as §1

[7] = test system: CP268
Outline: as §1

[8] = test system: CP269
Outline: as §1

[9] = test system: CP286
Outline: as §1

[10] = test system: CP291
Outline: as §1

[11] = test system: CP297
Outline: as §1

[12] = test system: CP305
Outline: as §1

[13] = test system: CP315
Outline: as §1

[14] = test system: CP325
Outline: as §1

[15] = test system: CP329
Outline: as §1

[16] = test system: CP335
Outline: as §1

[17] = test system: DFO2036
Outline: as §1

[18] = test system: DIV14
Outline: as §1

[19] = test system: DIV17
Outline: as §1

[20] = test system: DIV30
Outline: as §1

[21] = test system: Dd2
Outline: as §1

[22] = test system: ECU
Outline: as §1

[23] = test system: FAB9
Outline: as §1

[24] = test system: GB4
Outline: as §1

[25] = test system: HB3
Outline: as §1

[26] = test system: ICS
Outline: as §1

[27] = test system: JCK
Outline: as §1

[28] = test system: N140
Outline: as §1

[29] = test system: P93_24
Outline: as §1

[30] = test system: P94_40
Outline: as §1

[31] = test system: PAD
Outline: as §1

[32] = test system: PC15
Outline: as §1

[33] = test system: PC26
Outline: as §1

[34] = test system: PC49
Outline: as §1

[35] = test system: SC27B
Outline: as §1

[36] = test system: TAB109
Outline: as §1

[37] = test system: TAB113
Outline: as §1

[38] = test system: TAB165
Outline: as §1

[39] = test system: W2
Outline: as §1

Measured: Potency

O=C(O)[C@@H]1CCCN1
inactive: all assays above
